The text below walks through data of PubChem BioAssay AID1851 (National Center for Advancing Translational Sciences (NCATS), 2009).

Usually AC50 stands for the concentration at which the activity in the assay is half-maximal.

Among all 16,000 compounds or so, about 5,700 (36%) were called active. About 24% were inconclusive and are not listed. The list shows a part of the results. Values without a mark were called inactive. The call rests on the fitted dose curve; in most records, active means well fitted curve in the direction sought with a large enough effect; inconclusive means small, poorly fitted or top-dose-only effect, or effect the other way; inactive means no such curve, though single readings can be large or run the other way.
On the % scale 0 is the no-effect control and ±100 the full control effect.

In the assay the target is Cytochrome P450 1A2 (Homo sapiens) (UniProt P05177). As to the kind of experiment: Cytochrome panel assay with activity outcomes. As to conditions: recombinant CYP, pro-luciferin dealkylation, luminescence, p450-cyp1a2; series mostly up to 57.1 µM.
Chain of Cytochrome P450 1A2 (Homo sapiens) (P05177 whole entry, looked up): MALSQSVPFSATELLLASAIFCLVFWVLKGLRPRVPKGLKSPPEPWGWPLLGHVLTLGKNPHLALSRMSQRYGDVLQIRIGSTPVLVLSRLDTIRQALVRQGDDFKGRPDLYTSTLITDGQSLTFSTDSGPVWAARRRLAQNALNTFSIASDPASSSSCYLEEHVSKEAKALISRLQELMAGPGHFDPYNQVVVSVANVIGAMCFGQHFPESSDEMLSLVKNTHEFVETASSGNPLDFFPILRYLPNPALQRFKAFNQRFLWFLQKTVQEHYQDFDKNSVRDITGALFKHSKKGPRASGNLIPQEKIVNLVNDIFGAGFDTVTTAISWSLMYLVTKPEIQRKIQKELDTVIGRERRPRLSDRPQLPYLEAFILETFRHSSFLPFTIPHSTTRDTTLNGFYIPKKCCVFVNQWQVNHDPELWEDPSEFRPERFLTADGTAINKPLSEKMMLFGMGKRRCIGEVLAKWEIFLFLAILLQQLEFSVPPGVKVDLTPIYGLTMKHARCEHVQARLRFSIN
For the molecule `O=C(c1ccccc1Nc1ccc(SC(F)F)cc1)N1CCCCC1`, the AC50 is 14.1 µM (active).
On the same count and under the same terms, to `COc1ccc(CONS(=O)(=O)c2ccc(NC(C)=O)cc2)cc1Cl` belongs 14.1 µM (active); to `O=C(c1cc(C(F)(F)F)cc(C(F)(F)F)c1)N1CCC[C@@]2(CCN(c3ccccc3)C2)C1`, “inactive”.
`COc1cc(/C=N/NC(=O)c2cccnc2)ccc1OC(=O)c1ccc2c(c1)OCO2`: the AC50 entry is “inactive”.
On to `c1ccc(-n2ncc3c2ncn2cnnc32)cc1`, for which the AC50 is 6.31 µM (active).
On the same count and under the same terms, next, `N#C/C(=C\c1cccs1)C(=O)NCC1CCCO1` (configuration not stated): 12.6 µM (active); `O=C(/C=C/c1ccccc1)NNC(=O)c1cccnc1`: “inactive”; `c1cncc(CNc2ncnc3ccc(-c4ccoc4)cc23)c1`: 0.316 µM (active).
For the molecule `O=c1nc2ccccc2c2n1CC(CN1CCN(c3cccc(Cl)c3)CC1)N2` (configuration not stated), the AC50 entry is “inactive”.
For `c1ccc([C@H](CCN2CCCC2)c2ccccn2)cc1`, the activity, negative = inhibition was -14.8% [at 11.4 µM].
Regarding `NCc1ccc(C(=O)O)cc1`, the activity, negative = inhibition is -4.79% [at 2.29 µM].
`CN[C@@H]1NC(=O)c2ccccc2N1Cc1ccc(F)cc1`: the activity, negative = inhibition was -7.56% [at 2.29 µM].
Regarding `COc1cc2c3cc1Oc1c(OC)c(OC)cc4c1[C@@H](Cc1ccc(O)c(c1)Oc1ccc(cc1)C[C@@H]3N(C)CC2)CN(C)C4`, the activity, negative = inhibition is -11.1% [at 11.4 µM].
With `COc1ccc(S(=O)(=O)N2CCc3ccccc3C2)cc1OC`, the AC50 entry was “inactive”.
For `COc1ccc(C2C(C(=O)N3CCN(C)CC3)c3ccccc3C(=O)N2C2CCCCC2)cc1` (configuration not stated), the AC50 result was “inactive”.
On the same count and under the same terms, next, `COc1ccc2c(C=Nc3c(C)n(C)n(-c4ccccc4)c3=O)c(O)n(Cc3ccco3)c(=O)c2c1`: “inactive”; `CC(=O)N=c1sc(S(N)(=O)=O)nn1C`: “inactive”.
Still for that read-out and setting: to `O=C(Nc1ccc2ccccc2c1)[C@H]1C[C@@H]1[C@H](NP(=O)(c1ccccc1)c1ccccc1)c1ccccc1` belongs 10 µM (active); to `CN(C)CCN1C(=O)C(O)=C(C(=O)c2cc3ccccc3o2)C1c1ccccn1` (configuration not stated), “inactive”; to `CN(C)C(=O)CN(c1ccc2c(c1)OCO2)S(C)(=O)=O`, “inactive”.
On the same count and under the same terms, next, `O=C(NC(=S)N(Cc1ccccc1)Cc1ccccc1)c1ccccc1F`: 11.2 µM (active); `CC(C)(C)C(=O)NC(=S)NCCc1ccccc1`: 7.08 µM (active).
In the case of `CC(C)n1c(=O)c2c(O)cc(=O)oc2c2ccccc21`, the AC50 is 5.01 µM (active).
For the molecule `O=C(Oc1ccccc1)N1CCC2(CCCN(c3ccccn3)C2)CC1`, the AC50 is 20 µM (active).
Take `CCOc1ccc(Cl)cc1CNCCNCC(C)O` (configuration not stated): the AC50 is 12.6 µM (active).
The same measure, in the same setting: next, `CC(C)COC[C@H](CN(Cc1ccccc1)c1ccccc1)N1CCCC1`: “inactive”; `Cn1cc(C2=C(c3ccc(Cl)cc3Cl)C(=O)NC2=O)c2ccccc21`: 3.16 µM (active).
